Results published in PubChem BioAssay AID743287 (Broad Institute, 2014).
Screen size: about 370,000 compounds; about 2,300 (0.62%) were called active.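 Rule for the calls: active = lowest replicate activation of at least 40%, so every replicate reaches that level; inactive = the rest.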 What follows is part of a selection rich in actives, with near analogues and random picks from the rest.

test: GLuc luminescence reporter in INS-1E cells, primary screen for activators of glucose-dependent secretion of insulin (AID 743287); conditions: INS-1E GLuc reporter insulin secretion, 2-3 h, at 16.6 µM, stronger effect = higher value;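 note: 0% = median of neutral control wells and 100% = median of IBMX positive control wells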

SMILES	activation
c1ccc(CCN2CN=C(Nc3nc4ccccc4o3)NC2)cc1	-24.2% (inactive)
Cc1ccc(-c2ccc3c(c2)O[C@@H](CN(C)C(=O)NC(C)C)[C@@H](C)CN([C@H](C)CO)S3(=O)=O)cc1	4.12% (inactive)
Cc1noc(C)c1NC(=O)Nc1ccc2c(c1)CC(=O)N([C@@H](C)CO)C[C@H](C)[C@@H](CN(C)C(=O)Nc1ccc3c(c1)OCO3)O2	5.38% (inactive)
COc1cccc(CNC(=O)c2cc3c(c(-c4cccc(-c5ccc(C#N)cc5)c4)n2)[C@@H](CCO)N([S@](=O)C(C)(C)C)C3)c1	11.4% (inactive)
COc1ccccc1CNC(=O)C[C@H]1C[C@@H]2c3cc(NC(=O)Nc4ccccc4F)ccc3O[C@@H]2[C@H](CO)O1	13.4% (inactive)
COc1ccc(CCNS(=O)(=O)c2ccc(Cl)s2)cc1OC	40.9% (active)
C[C@H](CO)N1C[C@H](C)[C@@H](CN(C)C(=O)C2CC2)Oc2ncc(C#CC(C)(C)O)cc2C1=O	3.22% (inactive)
COc1ccc(NC(=O)N(C)C[C@H]2Oc3c(NC(=O)Nc4cccc5ccccc45)cccc3C(=O)N([C@H](C)CO)C[C@@H]2C)cc1	-5.46% (inactive)
CC(C)(C)Oc1ccccc1Nc1nc(NCCO)nc(N2CCCC2)n1	-9.68% (inactive)
O=C(CCN1C(=O)C2C3C=CC(C3)C2C1=O)Nc1ccccc1F (stereo not drawn)	3.2% (inactive)
NC(Cc1ccccc1)c1csc(Nc2cc(Oc3ccccc3)ncn2)n1 (stereo not drawn)	-24.7% (inactive)
CCc1nc2c(OCc3ccccc3)cccn2c1N(C)C(=O)c1ccco1	17.3% (inactive)
O=C(Nc1ccc(C(F)(F)F)cc1)N[C@@H]1CC[C@H](CC(=O)N2CCCCC2)O[C@H]1CO	-5.98% (inactive)
CCCNC(=O)N1CC2(CN(C(=O)C3CCCCC3)C2)c2c([nH]c3cc(OC)ccc23)[C@@H]1CO	13.6% (inactive)
CC(C)C#Cc1ccc([C@H]2[C@@H](C#N)N(C(=O)CN(C)C)[C@H]2CO)cc1	1.29% (inactive)
CO[C@@H]1CN(C)C(=O)c2cc(NC(=O)c3cccc(Oc4ccccc4)c3)ccc2OC[C@H](C)NC[C@@H]1C	-6.99% (inactive)
CCSc1ncnc2c(C#N)c3n(c12)CCCCC3	47.4% (active)
COc1ccc(C2CC(=O)Nc3sc(=N)c4c(N)c(C#N)c(N)nc4c32)cc1OC (stereo not drawn)	70.3% (active)
CNC[C@H]1Oc2ccc(NC(=O)CCC(F)(F)F)cc2C(=O)N([C@@H](C)CO)C[C@H]1C	4.67% (inactive)
O=C(c1ccc(F)cc1)N1CC(=O)N2[C@@H](CO)[C@@H](c3ccc(C#Cc4ccc(F)cc4)cc3)[C@@H]2C1	-24.9% (inactive)
COc1ccccc1C(=O)NC(=S)NC12CC3CC(CC(C3)C1)C2	41.4% (active)
Cn1c(=O)oc2cc(S(=O)(=O)N3CCC(C(=O)Nc4ccc(OC(F)(F)F)cc4)CC3)ccc21	48.6% (active)
CCCCCCCCCCOC(=O)Cn1c(COc2ccc(C)cc2)[n+](C)c2ccccc21	193% (active)
O=C(N[C@H](Cc1ccccc1)C(=O)N1CCCN(Cc2cccs2)CC1)[C@H]1O[C@@H](n2ccc(=O)[nH]c2=O)[C@H](O)[C@@H]1O	13% (inactive)

SMILES	activation
C[C@@H]1CCCCO[C@@H](CN(C)S(=O)(=O)c2cn(C)cn2)[C@H](C)CN([C@@H](C)CO)C(=O)c2cc(NC(=O)Nc3ccccc3)ccc2O1	20.9% (inactive)
Cc1ccc(NC(=O)CSc2nnc(COc3ccccc3C)o2)cc1	6.85% (inactive)
CC(=O)Nc1ccc2c(c1)C(=O)N(C)[C@H]1CC[C@H](CC(=O)NCc3ccccc3Cl)O[C@H]1CO2	-3.1% (inactive)
Cc1ccccc1-c1ccc([C@H]2[C@H](CO)N3C(=O)CN(C(=O)c4cccnc4)C[C@@H]23)cc1	4.01% (inactive)
CN1C(=O)c2cc(NC(=O)Cc3ccccc3)ccc2OC[C@H]2O[C@H](CC(=O)NCc3ccc(Cl)cc3)CC[C@H]21	-7.02% (inactive)
CCC(=O)Nc1ccc2c(c1)C(=O)N(C)C[C@@H](OC)[C@H](C)CN(Cc1cccnc1)[C@@H](C)CO2	-1.44% (inactive)
Cc1ccc(C)c(NC(=O)NNC(=O)c2ccc3ccccc3c2O)c1	-0.162% (inactive)
COc1cccc(C#Cc2cnc3c(c2)C(=O)N([C@H](C)CO)C[C@@H](C)[C@@H](CN(C)C(=O)C2CCC2)O3)c1	-5.49% (inactive)
C=CCN=C1NC(c2cccc(C(F)(F)F)c2)C(C(=O)OC)=C(C)N1C (stereo not drawn)	-3.97% (inactive)
C[C@@H]1CN([C@H](C)CO)C(=O)c2cc(NS(=O)(=O)c3ccc(F)cc3)ccc2O[C@@H]1CN(C)S(C)(=O)=O	12.8% (inactive)
COc1ccc(NC(=O)CN(C)S(=O)(=O)c2ccccc2)cc1OC	8.5% (inactive)
COc1ccc(S(=O)(=O)N2CCOCC2)cc1NC(=O)CSc1ncnc2ccccc12	14.3% (inactive)
COc1ccccc1S(=O)(=O)N[C@H]1CC[C@@H](CC(=O)NCc2cc(F)cc(F)c2)O[C@H]1CO	6.83% (inactive)
CC(C)C#Cc1ccc2c(c1)O[C@@H](CN(C)CC1CCOCC1)[C@H](C)CN([C@H](C)CO)S2(=O)=O	-9.43% (inactive)
C[C@H]1CN(C)C(=O)c2cccc(N(C)C)c2O[C@@H]1CN(C)C	-6.84% (inactive)
COc1ccc(CN2CCOC2=O)cc1OC	59.2% (active)
C[C@H](CO)N1C[C@H](C)[C@@H](CN(C)S(=O)(=O)c2cccc(F)c2)Oc2ncc(-c3cccc(F)c3)cc2C1=O	3.46% (inactive)
Cc1noc(C)c1NC(=O)N(C)C[C@@H]1Oc2c(NC(=O)CCCCCC(=O)Nc3ccccc3N)cccc2C(=O)N([C@H](C)CO)C[C@@H]1C	-5.82% (inactive)
O=C(c1ccccc1F)N1CC(=O)N2[C@H](CO)[C@H](c3ccc(-c4cccnc4)cc3)[C@H]2C1	27.6% (inactive)
C[C@H](CO)N1C[C@H](C)[C@@H](CN(C)CC2CC2)Oc2ccc(NS(=O)(=O)c3cn(C)cn3)cc2CC1=O	9.55% (inactive)
S=c1[nH]nc(-c2ccccc2)n1/N=C/c1c[nH]c2ccccc12	41.8% (active)
NC(Cc1ccc(F)cc1)c1csc(Nc2nncc3ccccc23)n1 (stereo not drawn)	-32.2% (inactive)
COCc1cc(=O)n2[nH]c(C)c(-c3ccccc3)c2n1	-1.45% (inactive)
C[C@H](CO)N1C[C@H](C)[C@@H](CN(C)C(=O)Nc2ccnc(N3CCOCC3)c2)OCc2ccccc2-c2c(n(C)c3ccccc23)C1=O	-17.9% (inactive)
